Unmarked numbers belong to inactive results. Activity calls are given as the source filed them. Calls come from the whole dose curve; as a rule, active = well fitted activation curve with a large enough effect; inconclusive = small, poorly fitted or top-dose-only effect; inactive = no such curve, though single readings can be large or run the other way.
test: Confirmatory qHTS for Identification of Small Molecule Activators of Huntingtin-Antisense Promoter Activity; conditions: HEK293 HTT-AS promoter firefly luciferase reporter, 24 h; series mostly up to 57.5 µM; activity change, positive = activation: at the top concentration
Outline: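 HEK293 luciferase reporter cells, 2,500/well, cultured 24 h, then exposed to compounds at up to 57.5 uM final for 24 h at 37C. Firefly luciferase luminescence read; normalized to vehicle (0%) and zero RLU (-100%).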
Potency is the fitted concentration of half-maximal effect.

Row | SMILES | activity change, positive = activation | Potency
1 | CCCCOc1ccc(C(=O)Nc2ccc3c(c2)CCCN3S(=O)(=O)c2ccc(C)cc2)cc1 | -62.3% | –
2 | Cc1ccc(C)c(N2CCN(S(=O)(=O)c3cc(C(=O)Nc4ccccc4C(F)(F)F)ccc3F)CC2)c1 | -30.8% | –
3 | COc1ccc(N(Cc2ccccc2)C(=O)c2nc(SC)ncc2Cl)cc1 | -54% | –
4 | COC(=O)c1c(C)oc2ccc(N(C(=O)c3ccncc3)S(=O)(=O)c3cc(C)c(C)cc3C)cc12 | -93.4% | –
5 | CCCCN1CC(c2nc3ccccc3n2CCCCOc2ccccc2C)CC1=O (stereo not given) | -45.6% | –
6 | COc1ccc(S(=O)(=O)Nc2cc3c(C(=O)OC(C)C)c(C)oc3c3ccccc23)cc1 | -11.5% | –
7 | O=C(Cn1c(=O)oc2cc(S(=O)(=O)N3CCCCC3)ccc21)NCc1ccc(Cl)cc1 | -0.668% | –
8 | COC(=O)C1CCN(S(=O)(=O)c2ccc(N3CCCCS3(=O)=O)cc2)CC1 | -35.7% | –
9 | Cc1ccc(CN2CCC(CNC(=O)c3cnn(-c4ccccc4Cl)c3C3CCN(C(=O)OC(C)(C)C)CC3)CC2)cc1 | -30.1% | –
10 | CCN(CC)S(=O)(=O)c1ccc(NC(=O)CCc2c(C)nc3cc(-c4ccc(Cl)cc4)nn3c2C)cc1 | -85.7% | –
11 | O=C(Nc1ccc(Cl)c(Cl)c1)N(Cc1c[nH]c2ccccc12)C1CCCCC1 | – | 2390 nM (active)
12 | COc1ccc(NC(=O)Cn2nc(C(F)(F)F)c3c2CCCC3)cc1OC | -53.1% | –
13 | CCc1ccc(NC(=O)c2cc(S(=O)(=O)N3CCCCCC3)ccc2F)cc1 | -22.9% | –
14 | Clc1ccc(N2CCN(c3ncnc4c3nc3n4CCCC3)CC2)cc1 | -85.8% | –
15 | CCOC(=O)Cc1ccc(NC(=O)N(Cc2ccc(CC)cc2)Cc2cn[nH]c2-c2ccc(OC)cc2)cc1 | -29.3% | –

From PubChem BioAssay AID1508622 (National Center for Advancing Translational Sciences (NCATS), 2021)
